# High-throughput results (PubChem BioAssay)
# The entries come from a sample that favours hits as a whole.
# PD-1 reversal: activators reversing PD-1 mediated T-cell inhibition | activation, % (no concentration beside the values) | 29,000 tested, under 10 active | primary human CD4 T cells, PD-L1 beads, CellTiter-Glo 96 h | AID 2316; call rule not given here;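 note: 0% = median vehicle wells and 100% = positive control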
# NOMO-1 viab: STK33 inhibitor candidate reducing NOMO-1 cell viability. NOMO-1 AML viability, CellTiter-Glo luminescence, 72 h. inhibition, % (no concentration beside the values). actives 7.5% (n = 37,000). AID 2330; in the data active = inhibition above about 80%
# STK33 inh: inhibitors of human STK33 kinase; Q9BYT3; ADP-Glo luminescence, MBP substrate; inhibition, % at 12.5 µM; actives 0.44% (n = 27,000); AID 2322; in the data active = inhibition above about 20%
# Target sequence (Q9BYT3 whole entry, looked up): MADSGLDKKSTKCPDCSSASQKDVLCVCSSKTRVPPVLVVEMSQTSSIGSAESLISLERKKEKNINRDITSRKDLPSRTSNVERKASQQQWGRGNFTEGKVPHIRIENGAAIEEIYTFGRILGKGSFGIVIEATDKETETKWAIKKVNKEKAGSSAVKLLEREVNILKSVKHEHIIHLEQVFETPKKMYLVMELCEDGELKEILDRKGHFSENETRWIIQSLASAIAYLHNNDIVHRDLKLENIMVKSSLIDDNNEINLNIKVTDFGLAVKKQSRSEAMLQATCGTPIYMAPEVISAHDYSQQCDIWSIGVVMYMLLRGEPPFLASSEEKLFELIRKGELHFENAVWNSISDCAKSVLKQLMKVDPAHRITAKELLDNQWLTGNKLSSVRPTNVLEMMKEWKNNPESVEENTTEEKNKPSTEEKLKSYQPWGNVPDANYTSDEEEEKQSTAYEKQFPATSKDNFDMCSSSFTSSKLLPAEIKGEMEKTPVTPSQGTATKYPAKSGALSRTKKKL
# * = called active by the depositor; ? = inconclusive; nt = no result given.
SMILES,PD-1 reversal,NOMO-1 viab,STK33 inh
C[C@@H]1CN([C@H](C)CO)C(=O)Cc2cc(NC(=O)Nc3ccc(C(F)(F)F)cc3)ccc2O[C@@H]1CN(C)CC1CCCCC1,-7,?,1
CCCCCCCCC/C=C/C(=O)CCc1ccc(O)c(OC)c1,nt,nt,-2
C[C@H]1CN([C@@H](C)CO)C(=O)Cc2cc(NC(=O)C3CCCCC3)ccc2O[C@@H]1CN(C)Cc1ccc(-c2ccccc2)cc1,nt,55,0
CC(Oc1ccccc1F)C(=O)Nc1ccccc1[N+](=O)[O-] (stereo not given),-4,8,-2
COc1ccc(CN(C)C[C@@H]2Oc3ccc(NC(=O)CCCCCC(=O)Nc4ccccc4N)cc3CC(=O)N([C@H](C)CO)C[C@H]2C)cc1,0,42,nt
COc1ccc(CN2C(=O)C(O)(CC(=O)c3ccc(C)s3)c3ccccc32)cc1OC (stereo not given),nt,114*,0
COc1cc(C(=O)NC(C)C(=O)O)cc(OC)c1OC (stereo not given),nt,26,0
N=c1ccccn1CC(O)c1ccccc1 (stereo not given),1,11,nt
C(=Nc1cccc2ccccc12)c1c[nH]c2ccccc12,1,72,nt
COc1cc(NC(=O)COc2c(Cl)c(C)c(Cl)c(C)c2Cl)c(OC)cc1Cl,nt,8,-4
O=C(O)CC(C(=O)Nc1cc(C(F)(F)F)cc(C(F)(F)F)c1)C1=CCCCC1 (stereo not given),0,16,nt
CCCCCCCCC/C=C/CCCCC(=O)C1C(=O)CCC(O)C1=O (stereo not given),0,109*,-8
C[C@@H]1CCCCO[C@@H](CN(C)Cc2ccc(C(=O)Nc3ccccc3N)cc2)[C@@H](C)CN([C@H](C)CO)C(=O)c2cc(NC(=O)CCC(F)(F)F)ccc2O1,-1,127*,nt
C[C@@H]1CCCCO[C@H](CN(C)Cc2ccncc2)[C@@H](C)CN([C@H](C)CO)C(=O)c2cc(NC(=O)CCCCCC(=O)Nc3ccccc3N)ccc2O1,-1,14,nt
NC(=S)/N=C1\CCCCC1=C1CCCCC1,-2,17,nt
COc1ccc(CN(C)C[C@@H]2Oc3c(NC(=O)Nc4ccc(OC)cc4)cccc3C(=O)N([C@@H](C)CO)C[C@H]2C)cc1,-7,93*,nt
Cc1ccc(-n2c(SCC(=O)Nc3ccccc3C)nc3nc4c(cc3c2=O)COC(C)(C)C4)cc1,nt,28,2
C[C@@H]1CN([C@@H](C)CO)C(=O)Cc2cc(NC(=O)NC3CCCCC3)ccc2O[C@@H]1CN(C)Cc1ccc(Cl)c(Cl)c1,nt,111*,1
C[C@@H]1CN([C@@H](C)CO)C(=O)c2cccc(NC(=O)Nc3ccc4c(c3)OCO4)c2O[C@@H]1CN(C)Cc1ccc2c(c1)OCO2,-1,29,nt
CCN(CC)CCC(=O)N1N=C(c2ccc(C)cc2)CC1c1ccc(OC)cc1 (stereo not given),1,27,nt
COC(=O)c1cc(NC(=O)COc2c(C)cc(Cl)cc2Cl)cc(C(=O)OC)c1,1,15,5
C[C@@H]1CN([C@H](C)CO)C(=O)Cc2cc(NC(=O)Cc3ccccc3)ccc2O[C@H]1CN(C)Cc1ccc(C(=O)Nc2ccccc2N)cc1,1,28,nt
COc1ccc([N+](=O)[O-])cc1CSc1nnc(-c2ccc(NC(C)=O)cc2)n1C,3,7,-1
Cc1noc(C)c1S(=O)(=O)Nc1ccc2c(c1)C(=O)N([C@@H](C)CO)C[C@H](C)[C@@H](CN(C)Cc1ccc(C(=O)Nc3ccccc3N)cc1)O2,-1,8,nt
C[C@@H]1CCCCO[C@H](CN(C)C(=O)Nc2ccc(C(F)(F)F)cc2)[C@@H](C)CN([C@H](C)CO)C(=O)c2cc(NS(=O)(=O)c3ccc(Cl)cc3)ccc2O1,-4,120*,-4
SMILES,PD-1 reversal,NOMO-1 viab,STK33 inh
C[C@@H]1CN([C@H](C)CO)C(=O)Cc2cc(NS(=O)(=O)c3cccs3)ccc2O[C@@H]1CN(C)Cc1ccc(C(=O)Nc2ccccc2N)cc1,0,116*,nt
O=C(CSc1nc(-c2ccccc2)c(-c2ccccc2)[nH]1)Nc1ccccc1Cl,0,49,6
COc1ccc(S(=O)(=O)NCCc2ccc(OC)c(OC)c2)cc1C,nt,-17,0
C[C@H]1CN([C@@H](C)CO)C(=O)Cc2cc(NC(=O)Nc3cccc4ccccc34)ccc2O[C@@H]1CN(C)Cc1ccc(-c2ccccc2)cc1,0,96*,nt
COc1ccc(C)cc1S(=O)(=O)N1CCC(C(=O)Nc2cccc(C(C)=O)c2)CC1,nt,4,-4
C[C@@H]1CN([C@H](C)CO)C(=O)Cc2cc(NC(=O)CCC(F)(F)F)ccc2O[C@@H]1CN(C)Cc1ccc(Oc2ccccc2)cc1,-6,84*,-3
Cc1ccc(-c2nc3c(c(SCC(=O)Nc4cccc(C(F)(F)F)c4)n2)COC(C)(C)C3)cc1,-4,59,-1
N#CC1=C(N)Oc2c(sc3ccccc23)C1c1ccccc1OC(=O)c1ccccc1Cl (stereo not given),-1,115*,nt
C[C@H]1CN([C@@H](C)CO)C(=O)c2cc(NC(=O)Nc3ccc(F)cc3)ccc2O[C@H]1CN(C)Cc1ccc(C(F)(F)F)cc1,-3,52,-1
COc1cccc2c1C(=O)c1c(O)c3c(c(O)c1C2=O)C[C@@](O)(C(=O)CO)C[C@@H]3O[C@H]1C[C@H](N)[C@H](O)[C@H](C)O1,-21,99*,4
C=C1CC[C@H]2[C@@](C)(CCC(O)[C@@]2(C)CO)[C@@H]1CCC1=CCOC1=O (stereo not given in full),1,5,-1
C[C@H]1CN([C@@H](C)CO)C(=O)c2cccc(NC(=O)c3nc4ccccc4s3)c2O[C@@H]1CN(C)C(=O)Nc1ccc(C(F)(F)F)cc1,nt,33,nt
COc1ccc(S(=O)(=O)Nc2ccc3c(c2)CC(=O)N([C@@H](C)CO)C[C@@H](C)[C@@H](CN(C)Cc2ccc(Oc4ccccc4)cc2)O3)cc1,0,?,2
C[C@H](CO)N1C[C@H](C)[C@H](CN(C)S(=O)(=O)c2cccs2)Oc2ccc(NC(=O)Nc3ccc4c(c3)OCO4)cc2CC1=O,1,86*,2
C[C@@H]1CCCCO[C@@H](CN(C)Cc2ccc(C(=O)Nc3ccccc3N)cc2)[C@@H](C)CN([C@H](C)CO)C(=O)c2cc(NC(=O)c3ccccc3)ccc2O1,-2,141*,nt
Cc1ccc(S(=O)(=O)Nc2cccc3c2O[C@@H](CN(C)Cc2ccc(C(=O)Nc4ccccc4N)cc2)[C@H](C)CN([C@@H](C)CO)C3=O)cc1,1,?,nt
COc1ccc(NC(=O)Nc2ccc3c(c2)CC(=O)N([C@H](C)CO)C[C@H](C)[C@H](CN(C)Cc2ccc(Oc4ccccc4)cc2)O3)cc1,-1,?,5
C[C@@H]1CN([C@@H](C)CO)C(=O)c2cc(NC(=O)Nc3ccc(F)cc3)ccc2O[C@@H]1CN(C)Cc1ccc2c(c1)OCO2,1,19,nt
C[C@@H]1CN([C@@H](C)CO)C(=O)c2cc(NC(=O)Nc3ccc(C(F)(F)F)cc3)ccc2O[C@@H]1CN(C)Cc1ccc(Cl)c(Cl)c1,1,108*,nt
C[C@@H]1CN([C@H](C)CO)C(=O)c2cccc(NC(=O)Nc3ccc4c(c3)OCO4)c2O[C@@H]1CN(C)Cc1ccc(C(=O)Nc2ccccc2N)cc1,-1,140*,nt
C[C@H]1CN([C@@H](C)CO)C(=O)Cc2cc(NC(=O)CCC(F)(F)F)ccc2O[C@H]1CN(C)S(=O)(=O)c1ccc(Cl)cc1,nt,109*,-2
COc1ccc([N+](=O)[O-])cc1NC(=O)COc1ccc(Br)cc1Cl,nt,11,-2
O=C(CSc1nc2sc3c(c2c(=O)n1Cc1ccccc1)CCCCC3)c1ccccc1,-3,?,0
COc1ccc(Cl)cc1N=C1NC(=O)CC(C(=O)Nc2ccccc2)S1 (stereo not given),nt,-23,-5
O=C(/C=C/c1ccccc1)CC(O)(c1ccccc1)C(F)(F)F (stereo not given),-36,122*,4
